# In paper PMC12820563, “FoxP3 forms a head-to-head dimer in vivo and stabilizes its multimerization on adjacent microsatellites”:
# Over roughly 16,000 sequences, “rpm ratio (pull-down/input)” has its median near 0.94; the highest 2% begin near 1.7. Many of the other results were omitted from the sample, so the highest values are more common in it than they were.
# Target: T1, MBP-FoxP1dN (Mus musculus, UniProt P58462 326-579)
# T1 sequence: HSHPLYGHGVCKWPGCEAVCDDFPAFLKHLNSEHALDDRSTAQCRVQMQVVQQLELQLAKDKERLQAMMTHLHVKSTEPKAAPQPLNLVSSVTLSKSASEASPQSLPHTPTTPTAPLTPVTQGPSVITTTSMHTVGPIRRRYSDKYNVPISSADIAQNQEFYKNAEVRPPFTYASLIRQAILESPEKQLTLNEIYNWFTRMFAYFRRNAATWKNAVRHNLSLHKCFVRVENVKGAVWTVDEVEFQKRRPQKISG
# Test: PD-seq (MBP pull-down with sequencing); 20 mM Tris-HCl pH 7.5, 100 mM NaCl, 1.5 mM MgCl2, 0.4 uM protein, 0.1 uM dsDNA library, 30 min, room temperature, amylose pull-down; high values mean tight binding
# Details: protein: recombinant; tags: His6-MBP; chain copies: 2; dsDNA, one strand shown
# Outline: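 Binding is reads-per-million enrichment of pull-down over input, with replicates pooled. It comes from 30 min room-temperature incubation in Tris pH 7.5 buffer with NaCl and MgCl2 of 0.4 µM His6-MBP-tagged, N-terminally truncated mouse FoxP3 or FoxP1 fragment from E. coli with 0.1 µM Klenow-filled degenerate double-stranded DNA library, followed by amylose resin capture, three washes and Illumina sequencing of the released DNA.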
row,Sequence,binding signal
1,GATGATTGTTCTCCCAGCTGATGAATTAAAGCAATCGAGTAAACAAATTTTCCTAATCTTTCTGTTCAAGCGCCATCTAC,1.32 RPM ratio (pull-down/input)
2,GATGATTGTTCTCCCAGCTGATGAATTCTTTAAGTCGAGTAAACAAATTTTCCTAATCTTTCTGTTCAAGCGCCATCTAC,0.837 RPM ratio (pull-down/input)
3,GATGATTGTTCTCCCAGCTGATGAATTCAGGTTCTCGAGTAAACAAATTTTCCTAATCTTTCTGTTCAAGCGCCATCTAC,0.857 RPM ratio (pull-down/input)
4,GATGATTGTTCTCCCAGCTGATGAATTGCCGTCGTCGAGTAAACAAATTTTCCTAATCTTTCTGTTCAAGCGCCATCTAC,0.968 RPM ratio (pull-down/input)
5,GATGATTGTTCTCCCAGCTGATGAATTCGTTGGGTCGAGTAAACAAATTTTCCTAATCTTTCTGTTCAAGCGCCATCTAC,0.781 RPM ratio (pull-down/input)
6,GATGATTGTTCTCCCAGCTGATGAATTTTTACAATCGAGTAAACAAATTTTCCTAATCTTTCTGTTCAAGCGCCATCTAC,1.23 RPM ratio (pull-down/input)
7,GATGATTGTTCTCCCAGCTGATGAATTATTTTAGTCGAGTAAACAAATTTTCCTAATCTTTCTGTTCAAGCGCCATCTAC,1.21 RPM ratio (pull-down/input)
8,GATGATTGTTCTCCCAGCTGATGAATTATTAACCTCGAGTAAACAAATTTTCCTAATCTTTCTGTTCAAGCGCCATCTAC,1.06 RPM ratio (pull-down/input)
9,GATGATTGTTCTCCCAGCTGATGAATTGTTTAGCTCGAGTAAACAAATTTTCCTAATCTTTCTGTTCAAGCGCCATCTAC,1.89 RPM ratio (pull-down/input)
10,GATGATTGTTCTCCCAGCTGATGAATTGTATGTATCGAGTAAACAAATTTTCCTAATCTTTCTGTTCAAGCGCCATCTAC,1.67 RPM ratio (pull-down/input)
11,GATGATTGTTCTCCCAGCTGATGAATTTTTTTTGTCGAGTAAACAAATTTTCCTAATCTTTCTGTTCAAGCGCCATCTAC,0.87 RPM ratio (pull-down/input)
12,GATGATTGTTCTCCCAGCTGATGAATTTATGTTTTCGAGTAAACAAATTTTCCTAATCTTTCTGTTCAAGCGCCATCTAC,2.76 RPM ratio (pull-down/input)
13,GATGATTGTTCTCCCAGCTGATGAATTATTAGATTCGAGTAAACAAATTTTCCTAATCTTTCTGTTCAAGCGCCATCTAC,1.08 RPM ratio (pull-down/input)
14,GATGATTGTTCTCCCAGCTGATGAATTGGCTAAGTCGAGTAAACAAATTTTCCTAATCTTTCTGTTCAAGCGCCATCTAC,0.879 RPM ratio (pull-down/input)
15,GATGATTGTTCTCCCAGCTGATGAATTTCCGTCGTCGAGTAAACAAATTTTCCTAATCTTTCTGTTCAAGCGCCATCTAC,0.841 RPM ratio (pull-down/input)
16,GATGATTGTTCTCCCAGCTGATGAATTACTGTTGTCGAGTAAACAAATTTTCCTAATCTTTCTGTTCAAGCGCCATCTAC,2.55 RPM ratio (pull-down/input)
17,GATGATTGTTCTCCCAGCTGATGAATTATATGTATCGAGTAAACAAATTTTCCTAATCTTTCTGTTCAAGCGCCATCTAC,1.41 RPM ratio (pull-down/input)
18,GATGATTGTTCTCCCAGCTGATGAATTTCTTATTTCGAGTAAACAAATTTTCCTAATCTTTCTGTTCAAGCGCCATCTAC,1.07 RPM ratio (pull-down/input)
19,GATGATTGTTCTCCCAGCTGATGAATTTGTTTTTTCGAGTAAACAAATTTTCCTAATCTTTCTGTTCAAGCGCCATCTAC,2.09 RPM ratio (pull-down/input)
20,GATGATTGTTCTCCCAGCTGATGAATTACTATAATCGAGTAAACAAATTTTCCTAATCTTTCTGTTCAAGCGCCATCTAC,1.27 RPM ratio (pull-down/input)
21,GATGATTGTTCTCCCAGCTGATGAATTTCTGTTTTCGAGTAAACAAATTTTCCTAATCTTTCTGTTCAAGCGCCATCTAC,2.32 RPM ratio (pull-down/input)
22,GATGATTGTTCTCCCAGCTGATGAATTAGTTCGTTCGAGTAAACAAATTTTCCTAATCTTTCTGTTCAAGCGCCATCTAC,0.937 RPM ratio (pull-down/input)
23,GATGATTGTTCTCCCAGCTGATGAATTATCTGTCTCGAGTAAACAAATTTTCCTAATCTTTCTGTTCAAGCGCCATCTAC,0.945 RPM ratio (pull-down/input)
24,GATGATTGTTCTCCCAGCTGATGAATTTATTTTATCGAGTAAACAAATTTTCCTAATCTTTCTGTTCAAGCGCCATCTAC,1.46 RPM ratio (pull-down/input)
25,GATGATTGTTCTCCCAGCTGATGAATTAATTATTTCGAGTAAACAAATTTTCCTAATCTTTCTGTTCAAGCGCCATCTAC,1.12 RPM ratio (pull-down/input)
26,GATGATTGTTCTCCCAGCTGATGAATTTTGCATTTCGAGTAAACAAATTTTCCTAATCTTTCTGTTCAAGCGCCATCTAC,1.29 RPM ratio (pull-down/input)

row,Sequence,binding signal
1,GATGATTGTTCTCCCAGCTGATGAATTTCGTTAATCGAGTAAACAAATTTTCCTAATCTTTCTGTTCAAGCGCCATCTAC,0.996 RPM ratio (pull-down/input)
2,GATGATTGTTCTCCCAGCTGATGAATTATTGTTGTCGAGTAAACAAATTTTCCTAATCTTTCTGTTCAAGCGCCATCTAC,3.22 RPM ratio (pull-down/input)
3,GATGATTGTTCTCCCAGCTGATGAATTGTACAAATCGAGTAAACAAATTTTCCTAATCTTTCTGTTCAAGCGCCATCTAC,1.35 RPM ratio (pull-down/input)
4,GATGATTGTTCTCCCAGCTGATGAATTTCGCAAGTCGAGTAAACAAATTTTCCTAATCTTTCTGTTCAAGCGCCATCTAC,0.831 RPM ratio (pull-down/input)
5,GATGATTGTTCTCCCAGCTGATGAATTGTTTCTTTCGAGTAAACAAATTTTCCTAATCTTTCTGTTCAAGCGCCATCTAC,1.58 RPM ratio (pull-down/input)
6,GATGATTGTTCTCCCAGCTGATGAATTTAGATGCTCGAGTAAACAAATTTTCCTAATCTTTCTGTTCAAGCGCCATCTAC,1.78 RPM ratio (pull-down/input)
7,GATGATTGTTCTCCCAGCTGATGAATTTACGTCGTCGAGTAAACAAATTTTCCTAATCTTTCTGTTCAAGCGCCATCTAC,1.25 RPM ratio (pull-down/input)
8,GATGATTGTTCTCCCAGCTGATGAATTTCCTATATCGAGTAAACAAATTTTCCTAATCTTTCTGTTCAAGCGCCATCTAC,0.903 RPM ratio (pull-down/input)
9,GATGATTGTTCTCCCAGCTGATGAATTGATGTTGTCGAGTAAACAAATTTTCCTAATCTTTCTGTTCAAGCGCCATCTAC,2.52 RPM ratio (pull-down/input)
10,GATGATTGTTCTCCCAGCTGATGAATTATACCCGTCGAGTAAACAAATTTTCCTAATCTTTCTGTTCAAGCGCCATCTAC,0.898 RPM ratio (pull-down/input)
11,GATGATTGTTCTCCCAGCTGATGAATTCCGTCCTTCGAGTAAACAAATTTTCCTAATCTTTCTGTTCAAGCGCCATCTAC,0.801 RPM ratio (pull-down/input)
12,GATGATTGTTCTCCCAGCTGATGAATTTCAAATTTCGAGTAAACAAATTTTCCTAATCTTTCTGTTCAAGCGCCATCTAC,0.846 RPM ratio (pull-down/input)
13,GATGATTGTTCTCCCAGCTGATGAATTGAATGTTTCGAGTAAACAAATTTTCCTAATCTTTCTGTTCAAGCGCCATCTAC,1.01 RPM ratio (pull-down/input)
14,GATGATTGTTCTCCCAGCTGATGAATTTGGCTATTCGAGTAAACAAATTTTCCTAATCTTTCTGTTCAAGCGCCATCTAC,0.942 RPM ratio (pull-down/input)
15,GATGATTGTTCTCCCAGCTGATGAATTAGTCACCTCGAGTAAACAAATTTTCCTAATCTTTCTGTTCAAGCGCCATCTAC,0.877 RPM ratio (pull-down/input)
16,GATGATTGTTCTCCCAGCTGATGAATTCTTTGTTTCGAGTAAACAAATTTTCCTAATCTTTCTGTTCAAGCGCCATCTAC,1.23 RPM ratio (pull-down/input)
17,GATGATTGTTCTCCCAGCTGATGAATTATGATTGTCGAGTAAACAAATTTTCCTAATCTTTCTGTTCAAGCGCCATCTAC,1.45 RPM ratio (pull-down/input)
18,GATGATTGTTCTCCCAGCTGATGAATTGAGCAGATCGAGTAAACAAATTTTCCTAATCTTTCTGTTCAAGCGCCATCTAC,0.835 RPM ratio (pull-down/input)
19,GATGATTGTTCTCCCAGCTGATGAATTACATGGTTCGAGTAAACAAATTTTCCTAATCTTTCTGTTCAAGCGCCATCTAC,1.12 RPM ratio (pull-down/input)
20,GATGATTGTTCTCCCAGCTGATGAATTTACTAAGTCGAGTAAACAAATTTTCCTAATCTTTCTGTTCAAGCGCCATCTAC,1.29 RPM ratio (pull-down/input)
21,GATGATTGTTCTCCCAGCTGATGAATTAAAACAATCGAGTAAACAAATTTTCCTAATCTTTCTGTTCAAGCGCCATCTAC,2 RPM ratio (pull-down/input)
22,GATGATTGTTCTCCCAGCTGATGAATTACAATTGTCGAGTAAACAAATTTTCCTAATCTTTCTGTTCAAGCGCCATCTAC,1.4 RPM ratio (pull-down/input)
23,GATGATTGTTCTCCCAGCTGATGAATTGTTGCTTTCGAGTAAACAAATTTTCCTAATCTTTCTGTTCAAGCGCCATCTAC,2.12 RPM ratio (pull-down/input)
24,GATGATTGTTCTCCCAGCTGATGAATTATTCGTTTCGAGTAAACAAATTTTCCTAATCTTTCTGTTCAAGCGCCATCTAC,1.01 RPM ratio (pull-down/input)
25,GATGATTGTTCTCCCAGCTGATGAATTTTTGACATCGAGTAAACAAATTTTCCTAATCTTTCTGTTCAAGCGCCATCTAC,1.09 RPM ratio (pull-down/input)
